Experiment [1] is described as follows: inhibitors of TNFa-induced NFkB p65 translocation, primary screen, imaging, HUVEC, MLSMR starter and 10KST1 sets (AID 438;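 active means inhibition above 20% together with a positive visual image hit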;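 further: compound added about 3h40 before a 20 min TNFalpha stimulation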;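 on inhibition: signal is the nuclear over cytoplasmic p65 intensity ratio per well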). As to conditions: HUVEC TNFa-induced p65 nuclear translocation; cell count: measured here: nuclei count (cytotoxicity indicator), at 2.08 µM; inhibition: at 2 µM, stronger effect = higher value, 0% TNFa-plus-vehicle, 100% no-TNFa wells.
Experiment [2] can be described thus: inhibitors of mutant huntingtin aggregation, primary screen, imaging, exon1htt(103Q)mCFP cells, high-content imaging (AID 483;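 active means visual image review flags a hit and inhibition of aggregation exceeds 20%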;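 further: compound exposure lasted 3 days before fixation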;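 on nuclei count: percent of the per-plate median nuclei count of sample wells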). As to conditions: exon1htt(103Q)mCFP cell line, aggregate imaging, at 2 µM; inhibition of aggregation: stronger effect = higher value; nuclei count: measured here: cell count, toxicity.
Experiment [3] in a line: inhibitors of E-selectin induction by TNFa, primary screen, imaging, HUVEC, immunofluorescence, MLSMR starter and 10KST1 sets (AID 487;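 active means visually confirmed hit in the image check and inhibition above 20%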;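 on inhibition: signal is fraction of cell area covered by stained E-selectin grains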;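 on nuclei count: 100% = median nuclei count of all wells on the same plate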). As to conditions: HUVEC TNFalpha-induced E-selectin immunofluorescence imaging, at 2 µM; inhibition: stronger effect = higher value; nuclei count: measured here: cell number, toxicity.
Experiment [4] in a line: DUSP6 inhibitors restoring Erk phosphorylation by chemical complementation, primary imaging in DUSP6-transfected HeLa (AID 609;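 active means compounds giving at least 50% inhibition in the cell-based MKP-3 phosphatase rescue imaging test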;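 on inhibition: phospho-Erk level distribution per well compared with pooled transfected vehicle control wells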). As to conditions: HeLa MKP-3 transfected, phospho-Erk imaging KS statistic, at 10 µM, cells stimulated with TPA for 15 min.
The target in experiment [5] is Dual specificity protein phosphatase 6 (Homo sapiens) (UniProt Q16828). The description is as above. As to conditions: HeLa MKP-3 transfected, phospho-Erk imaging KS statistic; at 10 µM; stronger effect = higher value; cells stimulated with TPA for 15 min.
Chain of Dual specificity protein phosphatase 6 (Homo sapiens) (Q16828 whole entry, looked up): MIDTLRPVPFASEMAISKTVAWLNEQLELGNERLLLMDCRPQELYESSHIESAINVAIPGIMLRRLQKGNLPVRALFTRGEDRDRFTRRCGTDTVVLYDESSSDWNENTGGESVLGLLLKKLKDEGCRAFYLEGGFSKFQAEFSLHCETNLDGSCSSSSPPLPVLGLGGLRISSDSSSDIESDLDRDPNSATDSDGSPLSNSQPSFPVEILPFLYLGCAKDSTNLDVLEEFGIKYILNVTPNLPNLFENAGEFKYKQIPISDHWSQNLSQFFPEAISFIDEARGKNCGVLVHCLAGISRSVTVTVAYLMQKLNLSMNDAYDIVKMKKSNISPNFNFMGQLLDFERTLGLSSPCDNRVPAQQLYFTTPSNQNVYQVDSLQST
Experiment [6] addresses Voltage-gated potassium channel subunit beta-2 (Rattus norvegicus) (UniProt P62483). Put plainly: KvBeta enzyme negative modulators, primary screen, biochemical, NADPH fluorescence (AID 622;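 active means fluorescence slope higher than the sample average by over 3 SD, cut at about -0.22 in these data, passing the limit was not always enough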;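 further: slope of raw intensity against log time taken from 70 to 1610 s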). As to conditions: recombinant KvBeta, 4-cyanobenzaldehyde reduction, at 10 µM, stronger effect = higher value.
The target is the same in experiment [7]. Put plainly: KvBeta positive modulators, primary screen, biochemical, NADPH fluorescence (AID 623;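 active means NADPH fluorescence slope more negative than the mean of all samples by about 3 SD, 99.7% confidence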;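 further: fluorescence intensity change per second fitted from 20 to 320 s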). As to conditions: Recombinant KvBeta, NADPH fluorescence decrease slope, 10 min; at 10 µM; stronger effect = lower value.
The target in experiment [8] is Alpha-2C adrenergic receptor (Homo sapiens) (UniProt P18825). The experiment in a line: modulators of alpha2C/GIRK thallium flux, primary screen, cell-based, HEK293 alpha2C/GIRK1/2 (AID 624;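 active means fluorescence slope after compound addition differing from the mean of all screened samples at 99.7% confidence, in either direction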;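 further: slope of fluorescence ratio to pre-addition baseline per second over 15 to 24 s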). As to conditions: thallium flux BTC fluorescence, at 10 µM, actives lie on both sides.
Chain of Alpha-2C adrenergic receptor (Homo sapiens) (P18825 whole entry, looked up): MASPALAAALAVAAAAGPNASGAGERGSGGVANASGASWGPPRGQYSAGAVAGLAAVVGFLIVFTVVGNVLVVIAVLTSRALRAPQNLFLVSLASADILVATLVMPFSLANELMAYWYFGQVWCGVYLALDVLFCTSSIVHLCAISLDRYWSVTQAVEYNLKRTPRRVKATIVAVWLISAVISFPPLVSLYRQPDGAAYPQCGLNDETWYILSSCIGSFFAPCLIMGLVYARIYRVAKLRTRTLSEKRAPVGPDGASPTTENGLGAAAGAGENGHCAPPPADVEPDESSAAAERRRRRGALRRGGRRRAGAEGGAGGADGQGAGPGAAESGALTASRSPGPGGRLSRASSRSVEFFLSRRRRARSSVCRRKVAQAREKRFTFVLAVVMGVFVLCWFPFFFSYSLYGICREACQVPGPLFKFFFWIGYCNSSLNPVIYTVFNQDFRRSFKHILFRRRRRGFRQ
Experiment [9] can be described thus: inhibitors of larval lipid processing in zebrafish, primary screen, whole organism, PED6 fluorescence, gall bladder and intestine (AID 686;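 active means a full or partial loss of lipid-probe fluorescence in the fish gall bladder, intestine or both, judged by eye; inactive means no fluorescence loss, or compound toxic to the fish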;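 further: larvae 5 to 7 days old with five fish per well; signal comes from phospholipase A2 cleavage of quenched PED6 carried via bile; overnight exposure to compound and PED6 before scoring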). As to conditions: Zebrafish larvae PED6 lipid processing, fluorescence scoring; screened at 20 µM (by protocol).
Experiment [10] in a line: inhibitors of Chlamydomonas gravitaxis, primary screen, whole organism, Chlamydomonas reinhardtii, WT vs cilia-less mutant, absorbance, 96-well (AID 463189).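 Further: 0% = wild type cc124 cells in DMSO and 100% = ciliumless bld1 mutant cells.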 As to conditions: OD600 absorbance, 2 days, at 10 µM, stronger effect = higher value.
Experiment [11] can be described thus: inhibitors of Sendai virus-induced IRF3 signaling, primary screen, TLR/RLR signaling modifier project, cell-based, Sendai virus stimulus, luciferase, 10K MLSCN set (AID 602276;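 active means inhibition at or above 50% at 10 µM; inactive means inhibition below 50%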;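 further: firefly luciferase from ISG56 promoter only with Renilla not read in this screen; 0% = Sendai virus plus DMSO and 100% = medium plus DMSO without virus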). As to conditions: HEK293 RL24 IRF3 luciferase reporter, at 10 µM, stronger effect = higher value. (In general: A reporter such as luciferase makes a cellular process visible.)
Experiment [12] in a line: inhibitors of poly I:C-induced TLR3 signaling, primary screen, cell-based, poly I:C stimulus, luciferase, 10K MLSCN set (AID 602277;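 active means inhibition of the reporter signal at or above 50%; inactive means inhibition below 50%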). As to conditions: HEK293-TLR3 RL24 IRF3 luciferase reporter, at 10 µM, stronger effect = higher value.
The mark [13] stands for this setting: measured here: cell density z-score.
Where [14] appears, read: measured here: nuclear c-Myc green intensity z-score.
Where [15] appears, read: measured here: nuclear pErk red intensity z-score, stronger effect = higher value.

“And” between values parts separate entries of the source, which are not always exact repeats. Equal values may be shown once. The source made the active and inactive calls.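 How the source made its calls, unless noted: active means inhibition at or above 50% relative to wild type and mutant plate controls; inactive means inhibition below 50%.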

Broadly, the inhibition is the change of the read-out against control, counted positive when it falls.

Chain of Voltage-gated potassium channel subunit beta-2 (Rattus norvegicus) (P62483 whole entry, looked up): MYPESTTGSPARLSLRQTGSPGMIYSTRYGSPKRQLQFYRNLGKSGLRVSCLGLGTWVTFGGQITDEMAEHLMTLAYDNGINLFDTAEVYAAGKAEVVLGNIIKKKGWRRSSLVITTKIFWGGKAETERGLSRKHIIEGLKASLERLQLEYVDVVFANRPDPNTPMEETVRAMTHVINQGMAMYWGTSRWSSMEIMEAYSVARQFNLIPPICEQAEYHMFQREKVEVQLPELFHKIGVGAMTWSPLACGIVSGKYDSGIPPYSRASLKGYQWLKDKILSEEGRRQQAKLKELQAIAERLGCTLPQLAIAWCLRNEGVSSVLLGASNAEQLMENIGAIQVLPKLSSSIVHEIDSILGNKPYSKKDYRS

Regarding `Nc1ccc(S(=O)(=O)Nc2ccccn2)cc1`, the cell count in experiment [1] came out at 684. Besides, the inhibition is 5.6% (inactive) in experiment [1]; -123% (inactive) in experiment [3]; 12.4% (inactive) in experiment [5]; 4.41% (inactive) in [10]; 12.4% (inactive) in experiment [11]; 42.5% (inactive) in [12]. Further, the inhibition of aggregation in [2] is 15.6% (inactive). The nuclei count in experiment [2] worked out at 101%; in experiment [3] it was 131%. For the same compound, the z-score in experiment [4] (setting [13]) was -1.05; in experiment [4] (setting [14]), -1.54; in experiment [4] (setting [15]), 0.683. Moreover, the fluorescence slope in experiment [6] is -0.459 (inactive). Besides, the NADPH fluorescence slope in experiment [7] was -4.9e-05 (inactive). Moreover, the slope in experiment [8] was 0.00448 (inactive). The result in experiment [9] was inactive.
For the compound `OC(CCCN1CCC(O)(c2ccc(Cl)cc2)CC1)c1ccc(F)cc1` (configuration not stated), the cell count in [1] stood at 686. For the same compound, the inhibition in experiment [1] was -2.4% (inactive); in experiment [3] it was -82.7% (inactive); in [5], 14.6% (inactive); in [10], 20.5% (inactive); in experiment [11], 12.8% (inactive); in [12], 40.2% (inactive). The inhibition of aggregation in experiment [2] is -13.4% (inactive). The nuclei count in [2] was determined as 116%; in experiment [3], 118%. For the same compound, the z-score in experiment [4] (setting [13]) was 1.1; in experiment [4] (setting [14]) it was 0.439; in experiment [4] (setting [15]), -0.848. Further, the fluorescence slope in experiment [6] was -0.468 (inactive). In addition, the NADPH fluorescence slope in [7] was -6.6e-05 (inactive). In [8], the slope is 0.00402 (inactive). Further, the compound was classed as inactive in experiment [9].
Regarding `CN(C)CCOC(=O)C(c1ccccc1)C1(O)CCCC1` (configuration not stated), the cell count in experiment [1] was 635. The inhibition in experiment [1] was -7.2% (inactive); in [3], -51% (inactive); in experiment [5] it was -6.41% (inactive); in experiment [10], 13.5% (inactive); in experiment [11], 15.3% (inactive); in experiment [12], 45.7% (inactive). Besides, the inhibition of aggregation in experiment [2] was -8.5% (inactive). Besides, the nuclei count stood at 102% in experiment [2] and 110% in experiment [3]. Also, the z-score in experiment [4] (setting [13]) was 0.315; in experiment [4] (setting [14]), 0.351; in experiment [4] (setting [15]) it was 1.54. In addition, the fluorescence slope in [6] was -0.432 (inactive). In addition, in [7], the NADPH fluorescence slope is -7.3e-05 (inactive). For the same compound, in experiment [8], the slope is 0.00471 (inactive). The compound was called inactive in experiment [9].
Regarding `c1ccc2c(CC3=NCCN3)cccc2c1`, in [1], the cell count is 547. Also, the inhibition was -0.9% (inactive) in experiment [1]; -43.3% (inactive) in experiment [3]; 9.37% (inactive) in experiment [5]; -6.08% (inactive) in [10]; 12.4% (inactive) in experiment [11]; 36.7% (inactive) in experiment [12]. Besides, the inhibition of aggregation in [2] is -4.4% (inactive). The nuclei count was 90.2% in experiment [2] and 118% in [3]. The z-score was -0.259 in experiment [4] (setting [13]), -0.0766 in experiment [4] (setting [14]) and 1 in experiment [4] (setting [15]). Also, the fluorescence slope in experiment [6] is -0.503 (inactive). Besides, the NADPH fluorescence slope in experiment [7] was -6.8e-05 (inactive). Also, the slope in experiment [8] was 0.00554 (inactive). Besides, in [9], the compound was called inactive.
In the case of `Brc1c(NC2=NCCN2)ccc2nccnc12`, the cell count in [1] amounted to 621. The inhibition in experiment [1] is -4.8% (inactive); in experiment [3], -58.7% (inactive); in [5], 34.5% (inactive); in experiment [10], 5.25% (inactive) and -5.37% (inactive); in experiment [11], 14% (inactive); in experiment [12] it was 28.8% (inactive). Besides, the inhibition of aggregation in experiment [2] is -11.3% (inactive). Also, the nuclei count in experiment [2] stood at 104%; in experiment [3] it was 120%. In addition, the values for the z-score in experiment [4] (setting [13]), in experiment [4] (setting [14]) and in [4] (setting [15]) were -0.535, 0.61 and 1.33, respectively. Besides, the fluorescence slope in experiment [6] was -0.534 (inactive). For the same compound, the NADPH fluorescence slope in [7] was 1.1e-06 (inactive). The slope in experiment [8] was 0.0151 (active). The outcome in experiment [9] was inactive.
On to `Cc1cccc(OCC(=O)N2CCC(N3CCCCCC3)CC2)c1`, for which the cell count in experiment [1] came to 395. Also, the inhibition in experiment [1] is -7.8% (inactive); in [3], -247% (inactive); in [5], 5.57% (inactive); in experiment [10] it was 17.1% (inactive); in [11] it was -0.464% (inactive); in experiment [12], 3.84% (inactive). Further, the inhibition of aggregation in experiment [2] is 17.2% (inactive). Further, the nuclei count in [2] amounted to 97.5%; in experiment [3], 128%. For the same compound, the z-score in [4] (setting [13]) was 1.59; in experiment [4] (setting [14]), 1.35; in experiment [4] (setting [15]) it was -0.179. For the same compound, the fluorescence slope in [6] was -0.384 (inactive). Also, the NADPH fluorescence slope in experiment [7] is -4.7e-05 (inactive). For the same compound, the slope in [8] was 0.00464 (inactive). The compound was classed as inactive in experiment [9].

(Values after PubChem BioAssay.)
